# Test results as given in PubChem BioAssay AID738 (SRMLSC, 2007).
# The campaign covered roughly 98,000 compounds. About 4,900 (5%) were called active. Cut-off read from the data, not from the text of the source: active = inhibition above about 30%; inactive = the rest. For the sample, actives were picked, then their nearest neighbours and some compounds at random.
# Assay: yeast control strain growth suppression – counter-screen for post-Golgi transport modulator project, primary screen (AID 738)
# Conditions: efflux-deficient yeast background strain, growth absorbance A615, 16 h; at 10 µM; stronger effect = higher value
row,SMILES,inhibition
1,CC(C)C(C)NC(=O)COc1ncnc2ccccc12 (stereo not drawn),27.4% (inactive)
2,O=C(CCC(=O)OCc1cccc(C(=O)Oc2ccccc2)c1)Nc1cccc2ccccc12,0.79% (inactive)
3,CCOc1cc(CNCCN(C)C)c(Cl)cc1OCC(=O)NCCc1ccccc1,7.63% (inactive)
4,COc1ccc(C2CC(c3ccc(C)cc3)Nc3ncnn32)cc1 (stereo not drawn),0.32% (inactive)
5,O=C(CSc1nc(-c2ccco2)cc(C(F)(F)F)n1)NCc1cccs1,8.94% (inactive)
6,Cc1noc(C)c1C(=O)N(CC(=O)NC1CCCC1)Cc1ccccc1F,2.95% (inactive)
7,O=C(CCS(=O)(=O)c1cccc2nsnc12)N1CCN(c2ccccc2F)CC1,30.8% (active)
8,CCOC(=O)N1CCC(NC(=O)Cn2cc3c(n2)CCCCC3)CC1,31.9% (active)
9,CC1Cc2ccccc2N1CC(=O)Nc1ccc2c(c1)OC(F)(F)O2 (stereo not drawn),17.9% (inactive)
10,CCn1c(/C=C/c2ccc([N+](=O)[O-])o2)nc2ccccc2c1=O,68% (active)
11,Cc1ccc(SCC(=O)c2sc(-c3ccccc3)nc2C)cc1,-6.19% (inactive)
12,O=C(NCCCn1ccnc1)Nc1ccc(Cl)cc1Cl,0.62% (inactive)
13,O=C(Nc1ccc(Br)cc1)C1CCC(=O)N1Cc1ccccc1Cl (stereo not drawn),-0.46% (inactive)
14,CCOC(=O)C1=C(C)Nc2sc(C(=O)c3ccc(Br)cc3)c(N)c2C1c1ccc(C(=O)OC)cc1 (stereo not drawn),9.7% (inactive)
15,CCOc1ccc(S(=O)(=O)Nc2nc3cc(OC)ccc3s2)cc1,2.89% (inactive)
16,COc1ccccc1N1CCN(Cc2nnnn2CCc2ccccc2)CC1,7.81% (inactive)
17,COc1ccc(NC(=O)ON=C2c3ccccc3-c3ccccc32)cc1,3.19% (inactive)
18,COCCNC(=O)COc1ccc(C)c(C)c1,-10.9% (inactive)
19,CC(C)CNC(=S)NNC(=O)c1ccccc1OC(F)F,9.35% (inactive)
20,CCOC(=O)C1=C(C)NC(C)=C(C(=O)OCC)C1c1ccccn1,-6.97% (inactive)
21,Cc1c(-c2ccccc2)nc(N)c(C#N)c1-c1cccs1,15% (inactive)
22,Cn1c(CO)cnc1SCc1ccccc1,9.24% (inactive)
23,Cc1c(Br)c([N+](=O)[O-])nn1C(C)C(=O)Nc1nccs1 (stereo not drawn),23.8% (inactive)
24,CC(CNC(=O)c1ccc(Br)o1)NC(=O)c1ccc(Br)o1 (stereo not drawn),18.5% (inactive)
25,CCNC(=S)NNC(=O)Cc1ccccc1,8.07% (inactive)

row,SMILES,inhibition
1,O=C(Cc1ccccc1)N/N=C/c1ccc(Cl)cc1Cl,24.5% (inactive)
2,Cc1ccccc1N/N=C/c1ccc(N2CCOCC2)cc1,20% (inactive)
3,CCOC(=O)N1CCN(C(=O)c2ccc3c(c2)N(Cc2ccc(C)cc2)CCS3)CC1,34.6% (active)
4,Cc1nc2ccccc2c(=O)n1CCCn1ccnc1,1.67% (inactive)
5,O=C(Cc1ccc(S(=O)(=O)N2CCCC2)s1)NC1CCCCCC1,31.8% (active)
6,Cc1cc(C)c2cc(CN(Cc3nnnn3Cc3ccc(F)cc3)C3CCCC3)c(=O)[nH]c2c1,41.1% (active)
7,O=c1c2ccccc2nc2n1C(CSCc1cccc(C(F)(F)F)c1)CS2 (stereo not drawn),4.97% (inactive)
8,CCOc1cc(C(=O)Nc2ncccn2)cc(OCC)c1OCC,-2.73% (inactive)
9,CCCSc1nc2c(c(=O)n(C)c(=O)n2C)n1Cc1ccc(C)cc1,51.8% (active)
10,COc1ccccc1Nc1ncnc2c1oc1ccccc12,31.2% (active)
11,COc1ccc(N2CCN(C(c3cc4ccc(C)cc4[nH]c3=O)c3nnnn3C3CCCC3)CC2)cc1 (stereo not drawn),-0.59% (inactive)
12,O=C(Cn1ccc([N+](=O)[O-])n1)NCc1cccs1,18.9% (inactive)
13,O=C(Nc1cccn(Cc2c(Cl)cccc2Cl)c1=O)c1ccc(Cl)cc1,-8.03% (inactive)
14,Cc1cc(C(=O)Nc2c(C)nn(Cc3ccccc3)c2C)on1,8.88% (inactive)
15,CSc1ccc(-c2c(C#N)c(N)nc3c2c(C)nn3-c2ccccc2)cc1,2.79% (inactive)
16,O=C(Nc1ncc2c(n1)-c1ccccc1OC2)c1ccc(Cl)cc1,22.5% (inactive)
17,CN(C)c1ccc(/C=C2\NC(=S)N(Cc3ccccc3)C2=O)cc1,21% (inactive)
18,CC(C)Cn1c(N)c(C(=O)NCc2cccs2)c2nc3ccccc3nc21,35.7% (active)
19,c1ccc(CSc2ncnc3c2sc2nc(N4CCOCC4)c4c(c23)CCCC4)cc1,10.3% (inactive)
20,O=C1c2ccccc2C(=O)c2c1cccc2N1CCN(CCO)CC1,9.4% (inactive)
21,Cc1nc(Cl)c2oc3ccccc3c2n1,-0.78% (inactive)
22,CCS(=O)(=O)n1nc(-c2ccccc2)nc1SCc1ccccc1,31.2% (active)
23,CN(C)S(=O)(=O)c1ccc(N2CCCC2)c(C(=O)NCc2ccccc2)c1,4.17% (inactive)
24,CCOc1ccc(C(CCc2ccccc2)NC(=O)c2ccc(OC)c(OC)c2)cc1OCC (stereo not drawn),-3.35% (inactive)
25,CC(C)NC(=O)c1ccccc1S(=O)c1ccccc1C#N (stereo not drawn),-5.45% (inactive)

row,SMILES,inhibition
1,Cc1c(C(=O)N2CC(C)OC(C)C2)sc2nc(-c3ccccc3)cn12 (stereo not drawn),7.66% (inactive)
2,CCOC(=O)CNC(=O)CSc1nnnn1-c1cc(C)ccc1C,3.59% (inactive)
3,Cc1nn2c(c1-c1ccccc1)N=C(c1ccco1)CC2c1ccccc1 (stereo not drawn),32.2% (active)
4,O=C(COC(=O)CCC(=O)c1cccs1)NCc1ccco1,34.5% (active)
5,O=C(CCCOc1ccccc1)NCc1ccco1,3.25% (inactive)
6,O=C(Nc1ccccc1C(F)(F)F)c1cc(-c2ccc(O)cc2)on1,2.42% (inactive)
7,OC(COc1cccc2ccccc12)CN1CCN(c2ccccn2)CC1 (stereo not drawn),-6.3% (inactive)
8,Clc1ccc(C2CC(c3cccs3)n3ncnc3N2)cc1Cl (stereo not drawn),43% (active)
9,CC(NCCO)C(=O)C12CC3CC(CC(C3)C1)C2 (stereo not drawn),-1.14% (inactive)
10,COc1cccc(N2CCN(C(=O)Nc3ccc4c(c3)NC(=O)CO4)CC2)c1,4.59% (inactive)
11,Cc1cc(C)n(C(=O)c2ccc(C)c(S(=O)(=O)N3CCOCC3)c2)n1,11.4% (inactive)
12,CCNc1nc(N)nc(-c2cc(Cl)ccc2OC)n1,-4.76% (inactive)
13,COc1ccc(CCn2nnnc2C(c2ccccc2)N2CCN(C)CC2)cc1OC (stereo not drawn),22.5% (inactive)
14,CCN(CC)C(=O)CCC(=O)Nc1ccc(C(=O)OC)cc1,1.42% (inactive)
15,COCCOC(=O)C1=C(C)NC(=O)NC1c1ccc(Cl)cc1 (stereo not drawn),2.51% (inactive)
16,CCOC(=O)c1nn(-c2cccc(C)c2)cc1C(=O)c1ccccc1,12.9% (inactive)
17,COCCN1C(=O)c2oc3c(C)cc(C)cc3c(=O)c2C1c1cccc(O)c1 (stereo not drawn),4.63% (inactive)
18,Cc1cc(C(F)F)n2nc(C(=O)Nc3ccc(S(=O)(=O)NC45CC6CC(CC(C6)C4)C5)cc3)nc2n1,2.49% (inactive)
19,Cn1nc(-c2ccccc2)c(-c2nc(-c3ccc(Cl)cc3)no2)c1Cl,-5.95% (inactive)
20,COC(=O)C(NC(=O)c1ccc(OC)cc1)(Nc1ncc(S(=O)(=O)c2ccc([N+](=O)[O-])cc2)s1)C(F)(F)F (stereo not drawn),6.12% (inactive)
21,Cc1cc(OCCOc2cccc3cccnc23)c(C)cc1Cl,7.3% (inactive)
22,COc1ccccc1N1CCN(Cc2ccc(OC)c3ccccc23)CC1,34.9% (active)
23,C=CCNC(=O)c1cc2nc(C3CC3)cc(C(F)F)n2n1,11% (inactive)
24,O=C(Nc1ccccc1N1CCCCC1)c1cccc(F)c1,31.6% (active)
25,O=C(CNC(=O)c1cc2c(s1)CCC2)Nc1ccccc1Br,-4.14% (inactive)

row,SMILES,inhibition
1,O=C(COc1ccccc1)Nc1nonc1NC(=O)COc1ccccc1,14.2% (inactive)
2,Cc1ccccc1C(OCC(O)CN1CCCCC1CCO)c1ccccc1 (stereo not drawn),30.4% (active)
3,Cc1cccc2cc(CN(Cc3nnnn3Cc3ccccc3)C3CCCC3)c(=O)[nH]c12,13.2% (inactive)
4,O=C(C(c1ccccc1)c1ccccc1)N1CCN(CC(O)COc2ccccc2)CC1 (stereo not drawn),9.41% (inactive)
5,CCCN(CCC)CCNC(=O)c1cc2c(C)nc3ccccc3c2o1,-0.17% (inactive)
6,CCCn1c(SCC(=O)Nc2c(C)cccc2C)nnc1C(C)C,-4.88% (inactive)
7,CCOC(=O)N1CCN(C(=O)c2ccc(S(=O)(=O)c3ccc(C)cc3)c(NC(C)=O)c2)CC1,7.81% (inactive)
8,O=C(NC12CC3CC(CC(C3)C1)C2)N1CCCC(CO)C1 (stereo not drawn),7.31% (inactive)
9,C=CCn1c(Oc2ccc(C(=O)OC)cc2)nc2c1c(=O)n(C)c(=O)n2C,11.7% (inactive)
10,Brc1ccc(C2=CC(c3ccco3)n3ncnc3N2)cc1 (stereo not drawn),19.2% (inactive)
11,CCOC(=O)C1CCN(c2ncnc3c2oc2ccc(Br)cc23)CC1,47.4% (active)
12,CCCCNC(=O)C(=O)c1ccccc1NC(C)=O,7.01% (inactive)
13,NC(=O)C1CCN(C(=O)c2ccc(C(F)(F)F)cc2)CC1,36.9% (active)
14,CC(C)(C)c1cc2cccnc2n1Cc1cccc(F)c1,-2.87% (inactive)
15,COc1ccc(C(=O)c2c(C)oc3cc([N+](=O)[O-])c(O)c([N+](=O)[O-])c23)cc1,15% (inactive)
16,CC(=O)NS(=O)(=O)c1ccc(NC(=O)/C=C/c2ccccc2Cl)cc1,4.99% (inactive)
17,C#CCSc1nnc(-c2sc3ccccc3c2Cl)o1,0.45% (inactive)
18,O=C(CSc1ncnc2c1cnn2CCc1ccccc1)Nc1ccc(F)cc1,-3.75% (inactive)
19,CCn1c(SCC(=O)Nc2ccc3c(c2)OCCO3)nc2c(c1=O)SC(C)C2 (stereo not drawn),6.57% (inactive)
20,O=C(COc1ccc(Cl)cc1)Nc1ccccc1CO,36.8% (active)
21,O=C(Nc1ccccc1N1CCCCC1)c1ccc2nccnc2c1,16.6% (inactive)
22,Cc1cc(C)c(C#N)c(SCc2[nH]nc3c2C(c2ccccc2)C(C#N)=C(N)O3)n1 (stereo not drawn),-0.29% (inactive)
23,CCc1cc(C(c2ccccc2OC)N2CCOCC2)c(NC(=O)c2ccccc2)s1 (stereo not drawn),14.6% (inactive)
